The values that follow come from the supplement of paper PMC6331611.

± gives the standard deviation of the averaged measurements. Over roughly 1,600 compounds, “normalized growth (OD600, IQM-normalized) in LPM” has its median near 1; the lowest 2% begin near 0.014. The sample as a whole holds a higher share of the lowest values than the screen did.

This assay deals with Salmonella enterica serovar Typhimurium SL1344. Briefly: normalized growth (OD600, IQM-normalized) in LPM (fraction of plate interquartile mean); higher = more bacterial growth (less inhibition). As to conditions: LPM pH 5.8; 10 µM; 16 h.
Compound `CC1(C)[C@H]2CC[C@]1(CS(=O)(=O)O)C(=O)C2=Cc1ccc(C=C2C(=O)[C@@]3(CS(=O)(=O)O)CC[C@@H]2C3(C)C)cc1` showed a normalized growth of 0.989 ± 0.073.
In turn, `CN(C)c1ccc(O)c2c1C[C@H]1C[C@H]3[C@H](N(C)C)C(O)=C(C(N)=O)C(=O)[C@@]3(O)C(O)=C1C2=O` gave a normalized growth of 0.0111 ± 0.00049.
Under `N[C@@H](Cc1ccc(O)cc1)C(=O)O` stands 0.979 ± 0.02; under `C[C@]12CCC(=O)C=C1[C@@H]1C[C@@H]1[C@H]1[C@@H]3[C@@H]4C[C@@H]4[C@@]4(CCC(=O)O4)[C@@]3(C)CC[C@@H]12`, 1.07 ± 0.069.
Under `CC(=O)NC(Cc1ccccc1)C(=O)O` (stereo not given) stands 0.957 ± 0.064; under `CNC(=C[N+](=O)[O-])NCCSCc1csc(CN(C)C)n1`, 1.15 ± 0.28.
On to `CN(Cc1cnc2nc(N)nc(N)c2n1)c1ccc(C(=O)NC(CCC(=O)O)C(=O)O)cc1` (racemic), for which the normalized growth was 0.665 ± 0.054.
Under `O=C1C(CC[S+]([O-])c2ccccc2)C(=O)N(c2ccccc2)N1c1ccccc1` (stereo not given) stands 1.097 ± 0.0059; under `O=c1[nH]c(=O)n([C@H]2C[C@H](O)[C@@H](CO)O2)cc1I`, 1.05 ± 0.026; under `CCc1cn([C@H]2C[C@H](O)[C@@H](CO)O2)c(=O)[nH]c1=O`, 0.664 ± 0.046.
Take `Cc1cc(C2CCCCC2)n(O)c(=O)c1`: the normalized growth stood at 0.183 ± 0.014.
Turning to `CCn1cc(C(=O)O)c(=O)c2cc(F)c(N3CCN(C)CC3)cc21`, the normalized growth was found to be 0.0116 ± 0.00051.
In turn, `CCCCC(O)c1ccccc1` (stereo not given) registered a normalized growth of 0.984 ± 0.032.
`CC1=CC(=O)NS(=O)(=O)O1` had a normalized growth of 0.928 ± 0.054.
For the compound `C/C(=C\C(=O)OCCCCCCCCC(=O)O)C[C@@H]1OC[C@H](C[C@@H]2O[C@H]2[C@@H](C)[C@H](C)O)[C@@H](O)[C@H]1O`, the normalized growth amounted to 0.00952 ± 0.00017.
Under `CCN(CC)C(=O)c1cccnc1` stands 1.14 ± 0.095.
Under `CN1CCCC(n2nc(Cc3ccc(Cl)cc3)c3ccccc3c2=O)CC1` (stereo not given) stands 1.04 ± 0.039; under `O=C(O)c1cn(-c2ccc(F)cc2)c2cc(N3CCNCC3)c(F)cc2c1=O`, 0.0341 ± 0.0073.
`O=c1[nH]c(=O)n([C@H]2C[C@H](O)[C@@H](CO)O2)cc1F` returned a normalized growth of 0.0114 ± 0.00023.
`OC[C@@H](O)[C@@H](O)CO` came in with a normalized growth of 0.975 ± 0.05.
